# Screens deposited in PubChem by NMMLSC.
# Compounds with a hit are over-represented: about 1.2% of the library has one in this group of screens.
# RGS4-Gao reg – modulates binding of RGS4 to human Galphao; P09471; Multiplexed bead flow cytometry; actives lie on both sides; binding response (% of control), % at 10 µM; actives 0.33% (n = 220,000); AID 1415; in the data active = binding response below about 49% or above about 150%; inactive = in between;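 also: fluorescent Galphao activated with aluminum fluoride binding bead-coupled RGS4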
# RGS7-Gao – modulates binding of RGS7 to human Galphao. Multiplexed bead flow cytometry; actives lie on both sides. binding response (% of control), % at 10 µM. actives 0.35% (n = 220,000); in the data active = binding response below about 49% or above about 150%; inconclusive = no clear call, values can overlap the other calls; inactive = in between;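 also: fluorescent Galphao held in activated GDP-AlF4 state binding bead-coupled RGS7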
# Avidin fluor – avidin bead compound fluorescence profile; AID 1775; Avidin beads, compound fluorescence 488/530 nm, flow cytometry; hits give high values; actives 0.38% (n = 220,000); fluorescence (KMESF) at 10 µM; in the data active = fluorescence above about 47
# GSH fluor – GSH bead compound fluorescence profile; GSH beads flow cytometry, compound fluorescence 488/530 nm; hits give high values; AID 1776; actives 0.25% (n = 190,000); fluorescence (KMESF) at 10 µM; in the data active = fluorescence above about 89;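 also: glutathione beads carrying GST-tagged Bcl family fusion proteins plus one bare bead set; values are compound well signal with DMSO vehicle wells as background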
# RGS8-Gao – human RGS8-Galphao interaction regulation; P09471; multiplexed bead flow cytometry, RGS8-Galphao binding; actives lie on both sides; response (percent of control binding), % at 10 µM; actives 0.34% (n = 220,000); in the data active = response below about 60% or above about 140%; inactive = in between;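 also: Galphao activated as the GDP aluminium fluoride complex binding bead-coupled RGS8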
# RGS16-Gao – modulates binding between human RGS16 and Galphao; bead-based flow cytometry RGS16-Galphao binding, fluorescence; actives lie on both sides; binding response (% of control), % at 10 µM; actives 0.38% (n = 220,000); AID 1441;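 also: Galphao activated by GDP with aluminum fluoride before binding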
# RGS-Gao – modulates binding between human RGS4 and Galphao | shares compounds with RGS16-Gao | multiplexed bead flow cytometry, RGS–Galpha-o binding | RGS4–Galpha-o binding response, % at 10 µM | actives 99% (n = 1,600) | AID 1504;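 also: fluorescently labeled Galpha-o bound to GDP with aluminium fluoride binding biotinylated RGS beads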
# Avidin counter – biotin-avidin bead binding disruption counter-screen | streptavidin beads, fluorescein-biotin binding, flow cytometry | AID 1783 | shares compounds with RGS16-Gao | 1,700 tested, under 10 active | inhibition, % at 10 µM;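 active = inhibition above 50%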;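 also: median green fluorescence of gated singlet beads compared with DMSO control wells; 0% = DMSO wells and 100% = complete loss of bead fluorescence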
# RGS8-Gao single – confirmation of regulators of human RGS8-Galphao interaction | AID 1836 | bead-based flow cytometry RGS8-Galphao binding, fluorescence; actives lie on both sides | binding response (% of control), % at 10 µM | shares compounds with RGS16-Gao | actives 3% (n = 1,700); in the data active = binding response below about 72% or above about 130%; inactive = in between;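 also: Galphao activated as GDP AlF4 complex before binding bead RGS8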
# RGS7-Gao confirm – RGS7-Galphao interaction regulation, single point confirmation; shares compounds with RGS16-Gao; bead-based flow cytometry RGS7-Galphao binding; actives lie on both sides; response (percent of control binding), % at 10 µM; actives 7.8% (n = 1,700); AID 1837; in the data active = response below about 75% or above about 130%; inactive = in between;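 also: fluorescent Galphao activated with GDP and aluminum fluoride binding bead-coupled RGS7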
# RGS16-Gao conf – confirmation of regulators of human RGS16-Galphao interaction; response (% of control binding), % at 10 µM; bead-based flow cytometry, RGS16-Galphao binding; actives lie on both sides; AID 1838; shares compounds with RGS16-Gao; actives 4% (n = 1,700); in the data active = response below about 74% or above about 130%; inactive = in between;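 also: Galphao activated as the GDP aluminium fluoride complex binding bead-coupled RGS16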
# RGS4-Gao confirm – RGS4-Galphao interaction regulation, single point confirmation; shares compounds with RGS16-Gao; RGS4-Galphao binding, multiplexed bead flow cytometry; actives lie on both sides; binding response (% of control), % at 10 µM; actives 4% (n = 1,700); AID 1840; in the data active = binding response below about 74% or above about 130%; inactive = in between
# RGS19-Gao conf – confirmation of regulators of human RGS19-Galphao interaction. shares compounds with RGS16-Gao. bead-based flow cytometry RGS19-Galphao binding; actives lie on both sides. response (percent of control binding), % at 10 µM. actives 5% (n = 1,700). AID 1841; in the data active = response below about 50% or above about 160%; inactive = in between;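 also: 100% = no compound control and 0% = blank background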
# Target sequence (P09471 whole entry, looked up): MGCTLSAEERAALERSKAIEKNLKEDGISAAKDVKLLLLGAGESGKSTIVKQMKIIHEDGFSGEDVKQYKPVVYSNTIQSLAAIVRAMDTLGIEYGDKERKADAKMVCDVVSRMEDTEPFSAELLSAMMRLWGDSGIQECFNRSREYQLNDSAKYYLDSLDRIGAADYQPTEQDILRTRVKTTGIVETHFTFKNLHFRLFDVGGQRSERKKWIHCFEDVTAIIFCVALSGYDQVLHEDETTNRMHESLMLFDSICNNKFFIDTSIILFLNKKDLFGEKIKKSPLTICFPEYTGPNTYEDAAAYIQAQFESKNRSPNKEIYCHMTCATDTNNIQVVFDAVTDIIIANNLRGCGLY
# Target sequence (P49795 whole entry, looked up): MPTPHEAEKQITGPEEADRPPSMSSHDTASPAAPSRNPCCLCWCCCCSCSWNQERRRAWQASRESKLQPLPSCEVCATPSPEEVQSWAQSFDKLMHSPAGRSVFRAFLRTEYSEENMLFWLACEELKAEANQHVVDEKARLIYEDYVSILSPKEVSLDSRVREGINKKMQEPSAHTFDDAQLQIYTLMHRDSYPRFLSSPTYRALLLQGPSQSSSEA
# Starred values were filed as active, the others as inactive; ? = inconclusive; nt = no result given; [ ] = dose if it differs, or a comment. Unless noted, no rule for the calls is given here.
SMILES,RGS4-Gao reg,RGS7-Gao,Avidin fluor,GSH fluor,RGS8-Gao,RGS16-Gao,RGS-Gao,Avidin counter,RGS8-Gao single,RGS7-Gao confirm,RGS16-Gao conf,RGS4-Gao confirm,RGS19-Gao conf
COc1ccc(CCNC(=O)C2CCN(C(=O)c3ccc([N+](=O)[O-])cc3)CC2)cc1,97.8,102.5,5,22,99.3,99.6,nt,nt,nt,nt,nt,nt,nt
O=C(c1ccccc1F)N(Cc1nc2ccccc2c(=O)[nH]1)C1CCCC1,102.8,101.9,10,10,104.2,111.2,nt,nt,nt,nt,nt,nt,nt
O=C(O)CCCC(=O)N1CCC(C(O)(c2ccccc2)c2ccccc2)CC1,102.2,94.8,8,18,93.1,106.8,nt,-1.3,102.5,96.3,99.6,98.9,100.8
COc1cc(/C=N/NC(=O)c2ccc(-n3cccc3)cc2)ccc1O,15.8*,16.0*,-1,11,14.2*,-85.9,nt,-1.1,97.2,100.0,96.3,96.9,85.9
CC1(C)CC(C2N3CC4(C)CN2CC(C)(C3)C4=O)CCO1 (stereo unspecified),115.0,119.5,12,22,146.5*[activator],277.7,115.0*,0.0,101.5,102.9,104.2,102.9,94.5
S=C(NCc1ccco1)Nc1ccc(Oc2ccc(Cl)cc2)cc1,-36.6*,?,-2,nt,14.0*,-19.8*,nt,-2.0,100.5,96.3,98.4,97.0,97.6
COc1cc2[nH]c(=O)n(Cc3ccc(C(=O)NC4CCCC4)cc3)c(=O)c2cc1OC,111.2,103.6,24,10,107.1,105.8,nt,nt,nt,nt,nt,nt,nt
O=C1/C(=C/c2cccnc2)SC(=S)N1c1ccc(F)cc1,108.8,108.2,15,3,116.2,177.5*[activator],108.8*,-1.2,101.7,103.4,101.1,101.8,97.7
Cn1ncc([N+](=O)[O-])c1C(=O)Nc1ccc(-c2nc3ccccc3[nH]2)cc1,nt,nt,nt,13,nt,nt,nt,0.0,104.5,107.5,101.0,103.6,101.1
COc1ccc(CN2CCN(c3cccc(C)c3C)CC2)cc1OC,100.8,98.7,11,54,100.6,100.1,nt,nt,nt,nt,nt,nt,nt
O=C1CC(SC(=Nc2ccccc2)Nc2ccccc2)C(=O)N1c1ccc(Cl)cc1 (stereo unspecified),101.6,100.4,5,12,104.1,110.8,nt,nt,nt,nt,nt,nt,nt
CCOC(=O)CN1C(c2ccc(O)cc2)Nc2ccc(Br)cc2C1c1ccccc1 (stereo unspecified),84.6,95.5,2,5,61.6,14.4*,84.6*,0.3,100.8,94.8,96.0,96.8,128.9
Cn1c(=O)c2c(nc(NCCO)n2CCc2ccccc2)n(C)c1=O,90.1,94.1,3,15,91.5,69.2,nt,nt,nt,nt,nt,nt,nt
CC(C)(C(=O)Nc1nccs1)c1ccccc1,136.9,156.3*[activator],12,13,138.9,146.7,136.9*,2.6,102.9,109.2,103.7,106.0,106.6
CCc1cccc(CC)c1NC(=O)C1CC(=O)N(c2ccc3c(c2)OCCO3)C1 (stereo unspecified),85.8,87.8,2,8,107.4,-578.3*,85.8*,nt,nt,nt,nt,nt,nt
